Experimental findings from PubChem BioAssay are described below.

Each structure is given as a SMILES string. Where “and” joins values, the source holds several entries; their conditions need not be identical. Identical values can stand only once. The source holds several records for some structures; these can differ, active in one and inactive in another. Calls of active or inactive are those of the source. Rule as the data show it, unless noted: active = parasite load remaining mostly below about 12% (no sharp cut-off); inactive = mostly above about 10%.

One assay can be described thus: GFP-Q80 aggregate reduction, neuronal-like cells, cell-based, NGF-treated PC12, GFPQ80 (AID 1614).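 Also: lower means fewer inclusions and 0 means no inclusions at all.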 The conditions noted are these: PC12 NGF-treated GFP-polyQ80 inclusion reduction.
Compound `[N-]=[N+]=CC(=O)OCC(N)C(=O)O` (stereo not given) came in with an inclusion score of 1.

The compound `C[C@H](N)[C@H](O)c1ccc(O)c(O)c1` came in with an inclusion score of 2.

Regarding `CC[N+]1(C)CCCC(OC(=O)C(O)(c2ccccc2)c2ccccc2)C1` (stereo not given), the inclusion score stood at 2.

`CC1=NCCc2c1[nH]c1cc(O)ccc21` gave an inclusion score of 2.

For the compound `C=CCC1(C(C)CCC)C(=O)N=C(S)NC1=O` (stereo not given), the inclusion score was found to be 2.

Compound `OC1CCCCC1N1CCC(c2ccccc2)CC1` (stereo not given) yielded an inclusion score of 2.

The compound `CC[C@@H]1C(=O)OC[C@@H]1Cc1cncn1C` yielded an inclusion score of 2.

On to `O=[N+]([O-])c1cc([As](=O)(O)O)ccc1O`, for which the inclusion score amounted to 1.5.

Take `NC(N)=NOCC[C@H](N)C(=O)O`: the inclusion score was 2.

`NCCc1c[nH]c2ccccc12` came in with an inclusion score of 2.

In turn, `CN[C@@H](C)[C@@H](O)c1ccccc1` came in with an inclusion score of 2.

The compound `COc1ccc2c3c([nH]c2c1)C(C)=NCC3` showed an inclusion score of 2.

The compound `CN1CCc2cc3c(cc2C1O)OCO3` (stereo not given) showed an inclusion score of 2.

The compound `CNC(C)C(O)c1ccccc1` (stereo not given) displayed an inclusion score of 2.

Turning to `CN(C)[C@@H]1C(=O)C(C(N)=O)=C(O)[C@@]2(O)C(=O)C3=C(O)c4c(O)ccc(Cl)c4[C@@](C)(O)[C@H]3C[C@@H]12`, the inclusion score came out at 0.

The next assay in a line: 75Q-TubH aggregate inhibition, S. cerevisiae, yeast (AID 1616). The conditions noted are these: S. cerevisiae 75Q-TubH polyglutamine aggregation suppression; stronger effect = higher value.
`[N-]=[N+]=CC(=O)OCC(N)C(=O)O` (stereo not given) returned an aggregation suppression score of 0.586.

`C[C@H](N)[C@H](O)c1ccc(O)c(O)c1` registered an aggregation suppression score of 1.14.

In turn, `CC[N+]1(C)CCCC(OC(=O)C(O)(c2ccccc2)c2ccccc2)C1` (stereo not given) returned an aggregation suppression score of 1.25.

In turn, `CC1=NCCc2c1[nH]c1cc(O)ccc21` registered an aggregation suppression score of 1.24.

In the case of `ClC1C(Cl)C(Cl)C(Cl)C(Cl)C1Cl` (stereo not given), the aggregation suppression score is -0.101.

For the compound `C=CCC1(C(C)CCC)C(=O)N=C(S)NC1=O` (stereo not given), the aggregation suppression score is 1.19.

Take `CCCCCCCCCCCCCCCC[n+]1ccccc1`: the aggregation suppression score is -0.00459.

For the compound `OC1CCCCC1N1CCC(c2ccccc2)CC1` (stereo not given), the aggregation suppression score came out at 1.46.

With `CC[C@@H]1C(=O)OC[C@@H]1Cc1cncn1C`, the aggregation suppression score stood at 1.4.

On to `O=[N+]([O-])c1cc([As](=O)(O)O)ccc1O`, for which the aggregation suppression score stood at 1.08.

`NC(N)=NOCC[C@H](N)C(=O)O` showed an aggregation suppression score of 1.39.

With `O=C1C=CC(=O)c2c(O)cccc21`, the aggregation suppression score came to 0.876.

The compound `NCCc1c[nH]c2ccccc12` displayed an aggregation suppression score of 1.32.

Regarding `CN[C@@H](C)[C@@H](O)c1ccccc1`, the aggregation suppression score worked out at 1.15.

The compound `COc1ccc2c3c([nH]c2c1)C(C)=NCC3` registered an aggregation suppression score of 0.883.

With `CN1CCc2cc3c(cc2C1O)OCO3` (stereo not given), the aggregation suppression score worked out at 1.11.

As for `CNC(C)C(O)c1ccccc1` (stereo not given), the aggregation suppression score is 1.13 and 1.02.

`CN(C)[C@@H]1C(=O)C(C(N)=O)=C(O)[C@@]2(O)C(=O)C3=C(O)c4c(O)ccc(Cl)c4[C@@](C)(O)[C@H]3C[C@@H]12` yielded an aggregation suppression score of 0.363.

Another assay can be described thus: compounds altering circadian rhythm period length – cell-based, LOPAC library, luminescence reporter (AID 2774; call rule not given here;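 also: values are relative to mean of DMSO wells on each plate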). The conditions noted are these: circadian reporter cells, at 7 µM, actives lie on both sides.
Consider `O=C(O)CC[N+](=O)[O-]`, for which the period change is -0.005 h (inactive).

`OC1CCCCC1N1CCC(c2ccccc2)CC1` (stereo not given): the period change is 0.065 h (inactive).

Regarding `CC[C@@H]1C(=O)OC[C@@H]1Cc1cncn1C`, the period change is -0.045 hour (inactive) and -0.055 hour (inactive).

`NC(N)=NOCC[C@H](N)C(=O)O`: the period change is -0.04 h (inactive).

In the case of `CN1C2CCC1CC(OC(c1ccccc1)c1ccccc1N)C2` (stereo not given), the period change was 0.055 h (inactive).

For the compound `NCCc1c[nH]c2ccccc12`, the period change is 0.085 h (inactive).

A further assay is described as follows: compounds altering viability of human ES cells (AID 493140; call rule not given here;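 also: cells exposed to compounds for four days before counting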). The conditions noted are these: human embryonic stem cell survival screen; stronger effect = higher value.
On to `CC[N+]1(C)CCCC(OC(=O)C(O)(c2ccccc2)c2ccccc2)C1` (stereo not given), for which the survival was 2.83 (inactive).

With `CC1=NCCc2c1[nH]c1cc(O)ccc21`, the survival was 17.3 (inactive).

For `OC1CCCCC1N1CCC(c2ccccc2)CC1` (stereo not given), the survival was 2.42 (inactive).

Consider `CC[C@@H]1C(=O)OC[C@@H]1Cc1cncn1C`, for which the survival was 5.75 (inactive).

In the case of `COc1cc2c(cc1OC)C(C)NCC2` (stereo not given), the survival is 7.17 (inactive).

On to `O=[N+]([O-])c1cc([As](=O)(O)O)ccc1O`, for which the survival was 4.83 (inactive).

`COc1ccc2c(c1O)-c1c(OC)c(OC)cc3c1[C@H](C2)N(C)CC3`: the survival was 5.58 (inactive).

Consider `COc1ccc2c(c1)[nH]c1c(C)nccc12`, for which the survival was 4.58 (inactive).

For `COc1ccc2c3c([nH]c2c1)C(C)=NCC3`, the survival was 6 (inactive).

For the compound `CN1CCc2cc3c(cc2C1O)OCO3` (stereo not given), the survival was 16.8 (inactive).

On to `CN(C)[C@@H]1C(=O)C(C(N)=O)=C(O)[C@@]2(O)C(=O)C3=C(O)c4c(O)ccc(Cl)c4[C@@](C)(O)[C@H]3C[C@@H]12`, for which the survival is 14.3 (inactive).

The next assay is described as follows: P. berghei load reduction in hepatocytes – cell-based, HepG2, luciferase luminescence, HepG2 viability, primary screen (AID 624349).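 Also: 100% = mean of DMSO negative control wells on the same plate.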 Particulars: P. berghei liver stage in HepG2, luciferase luminescence, concentration not given here; parasite load remaining: stronger effect = lower value; viability: measured here: HepG2 viability without parasites.
The term viability denotes a read-out of living cells in per cent, often relative to untreated cells. Take `COc1cc(OC)c(OC)cc1C=O`: the viability was 91.7% and the parasite load remaining was 70.8% (inactive).

As for `[N-]=[N+]=CC(=O)OCC(N)C(=O)O` (stereo not given), the parasite load remaining is 3.63% (inactive) and the viability was 82.2%.

Regarding `C[C@H](N)[C@H](O)c1ccc(O)c(O)c1`, the viability is 93.6% and 73.6% and 105%; the parasite load remaining was 61.3% (inactive) and 64.5% (inactive) and 57.8% (inactive).

For `S=C=NCc1ccccc1`, the viability is 72.2% and the parasite load remaining was 45.7% (inactive).

In the case of `CC[N+]1(C)CCCC(OC(=O)C(O)(c2ccccc2)c2ccccc2)C1` (stereo not given), the viability is 99.5% and 99.4%; the parasite load remaining is 98.8% (inactive) and 137% (inactive).

Turning to `CC1=NCCc2c1[nH]c1cc(O)ccc21`, the parasite load remaining was 47.1% (inactive) and 63.7% (inactive) and 58.9% (inactive); the viability was 102% and 67.4% and 76.2%.

Consider `C[C@@H](N)[C@@H](O)c1ccccc1`, for which the viability was found to be 110% and the parasite load remaining is 28.8% (inactive).

In the case of `ClC1C(Cl)C(Cl)C(Cl)C(Cl)C1Cl` (stereo not given), the parasite load remaining is 60.1% (inactive) and the viability worked out at 93.4%.

In the case of `C=CCC1(C(C)CCC)C(=O)N=C(S)NC1=O` (stereo not given), the parasite load remaining is 21.5% (inactive) and the viability is 101%.

For the compound `O=C1C=C2C=C[C@@H]3C[C@@]2(O1)[C@H]1CCCCN31`, the parasite load remaining was 73.8% (inactive) and the viability was determined as 90.5%.

Regarding `CCCCCCCCCCCCCCCC[n+]1ccccc1`, the viability is 14.3% and 4.9%; the parasite load remaining was -0.13% (inactive) and -0.08% (inactive).

Regarding `OC1CCCCC1N1CCC(c2ccccc2)CC1` (stereo not given), the viability is 88.2% and 106%; the parasite load remaining is 122% (inactive) and 70.2% (inactive).

Regarding `COc1cc2c(cc1OC)C(C)NCC2` (stereo not given), the parasite load remaining is 65.2% (inactive) and 87.3% (inactive); the viability was 106% and 76.1%.

`O=[N+]([O-])c1cc([As](=O)(O)O)ccc1O`: the parasite load remaining is 90.8% (inactive) and -0.22% (active) and 33.7% (inactive); the viability is 83.9% and 75.8% and 93.4%.

For the compound `COc1ccc2c(c1O)-c1c(OC)c(OC)cc3c1[C@H](C2)N(C)CC3`, the parasite load remaining was 125% (inactive) and 105% (inactive) and 60.3% (inactive); the viability is 106% and 65% and 79.8%.

`COc1ccc2c(c1)[nH]c1c(C)nccc12`: the viability was 76.6% and 67.9% and 85.5%.

As to `NC(N)=NOCC[C@H](N)C(=O)O`, the viability was 112% and 68.7%; the parasite load remaining is 114% (inactive) and 105% (inactive).

`NCCc1c[nH]c2ccccc12`: the parasite load remaining is 148% (inactive) and the viability came to 88.3%.

For `CN[C@@H](C)[C@@H](O)c1ccccc1`, the viability was 73.1% and 87.5%; the parasite load remaining is 106% (inactive) and 61.4% (inactive).

Turning to `COc1ccc2c3c([nH]c2c1)C(C)=NCC3`, the parasite load remaining is 83.9% (inactive) and 28.8% (inactive) and 84.4% (inactive); the viability was 103% and 71.6% and 83.5%.

On to `CN1CCc2cc3c(cc2C1O)OCO3` (stereo not given), for which the parasite load remaining was 109% (inactive) and 58% (inactive); the viability is 90% and 91.8%.

For `CNC(C)C(O)c1ccccc1` (stereo not given), the parasite load remaining was 90.9% (inactive) and 53.2% (inactive); the viability was 77.9% and 114%.

With `CN(C)[C@@H]1C(=O)C(C(N)=O)=C(O)[C@@]2(O)C(=O)C3=C(O)c4c(O)ccc(Cl)c4[C@@](C)(O)[C@H]3C[C@@H]12`, the parasite load remaining was 104% (inactive) and 84.9% (inactive) and 79.4% (inactive); the viability was 73.9% and 86% and 80%.
